Compounds with a hit are over-represented: about 2.4% of the library has one in this group of screens.
D2 ag-1 – agonists of human D2 dopamine receptor (beta-arrestin); P14416; DiscoveRx PathHunter D2 beta-arrestin, luminescence, 90 min; 100% = 57 uM dopamine signal; activation, % (test concentration not listed); hit rate 0.084% among 360,000; AID 624465; in the data active = activation above about 40%; inconclusive = between about 15% and that limit
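DiscoveRx PathHunter D2 beta-arrestin cells (2,100/well) attached overnight, then compound-stimulated 90 min at 37 C in HBSS/10 mM HEPES/0.1% Tween-20 buffer; beta-galactosidase complementation read by luminescence after 1 h at ambient temperature. Dopamine 57 uM final (EC100) as control.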
D2 PAM-1 – human D2 receptor positive allosteric modulation. P14416. DiscoveRx D2 beta-arrestin cells, luminescence, 90 min; 100% = 57 uM dopamine signal. potentiation, % (test concentration not listed). hit rate 0.23% among 360,000; in the data active = potentiation above about 50%; inconclusive = mostly about 30% to 49%
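PathHunter D2 cells, attached overnight at 37 deg C, received compound in DMSO plus dopamine at EC20 (50 nM final) for 90 min at 37 deg C. Beta-arrestin recruitment was read as luminescence after 1 h with detection reagent at ambient temperature.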
D2 ag-2 – activates the human D2 dopamine receptor; activation, % at 2 µM; hit rate 0.53% among 340,000; P14416; HEK293 T-REx D2 cells, calcium flux agonist mode;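 active = activation over 3 SD above normal in the single-dose calcium agonist read, cut at about 30% in these data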; also: 0% is about no effect
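HEK293 Trex D2 cells, tetracycline-induced, o/n 30 C 5% CO2; no-wash Ca dye, RT 30–90 min; 10-cycle baseline, 23 nl cpd added, kinetic Ca read 180 s; agonist hits = positive Ca response.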
D2 antag – antagonists of human D2 dopamine receptor; HEK293 TREx D2 cells, calcium flux, dopamine EC80; AID 485344; hit rate 2% among 340,000; inhibition, % at 10 µM; in the data active = inhibition above about 30%; inactive = below that, where a call was filed; also: 0% is about no effect
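Tetracycline-induced HEK293 TREx cells expressing D2 receptor forced-coupled to calcium signalling, loaded with no-wash calcium dye. Compounds added and calcium flux read 180 s, then dopamine added at EC80 and read a further 180 s.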
D2 PAM-2 – positively modulates the human D2 dopamine receptor allosterically. P14416. HEK293 T-REx D2, calcium flux, EC20 dopamine potentiation. potentiation, % at 10 µM. hit rate 0.34% among 340,000;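 active = potentiation over 3 SD above the plate norm, cut at about 30% in these data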; also: 0% is about no effect
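Using a no-wash calcium dye in inducible, force-coupled HEK293 Trex cells expressing D2, we tracked fluorescence each second for 180 s after compound, then for 180 s after EC20 dopamine to detect augmented signalling.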
D3 ag – D3 receptor agonism confirmed, beta-arrestin readout; DiscoveRx D3 beta-arrestin cells, luminescence, 90 min; hit rate 4% among 2,300; Potency, µM (top dose mostly 76.9 µM), inactives show at the highest dose activation, usual class: activators; shares compounds with D2 ag-2; AID 720506;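 also: potency is read from the fitted curve at half-maximal effect; 100% = dopamine control response; nearly all actives have a fitted effect of over 70% in size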
Target sequence (P35462 whole entry, looked up): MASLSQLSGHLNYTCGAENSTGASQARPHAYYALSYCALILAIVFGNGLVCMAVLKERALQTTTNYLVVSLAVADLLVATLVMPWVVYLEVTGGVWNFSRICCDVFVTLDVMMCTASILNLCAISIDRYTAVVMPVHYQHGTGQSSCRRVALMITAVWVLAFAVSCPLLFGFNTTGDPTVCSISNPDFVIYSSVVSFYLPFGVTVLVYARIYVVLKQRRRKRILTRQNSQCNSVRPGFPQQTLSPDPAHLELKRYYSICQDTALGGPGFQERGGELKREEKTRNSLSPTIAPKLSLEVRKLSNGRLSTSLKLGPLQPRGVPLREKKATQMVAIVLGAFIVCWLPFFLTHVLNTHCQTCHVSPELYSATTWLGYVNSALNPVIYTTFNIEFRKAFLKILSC
D2 ag-3 – counter-screen for D3 agonists: human D2 dopamine receptor agonism | shares compounds with D2 ag-2 | Potency, µM (top dose mostly 76.9 µM), for inactives: at the top dose activation, actives largely listed as activators | AID 720507 | hit rate 5.9% among 2,300 | DiscoveRx PathHunter D2 beta-arrestin, luminescence, 90 min; response scale: percent relative to full dopamine signal; also: potency is read from the fitted curve at half-maximal effect; % of control where 0% means no effect; nearly all actives have a fitted effect of over 70% in size
* marks the source's active call; other numbers are inactive results; ? = inconclusive; / = not tested or not shown. Unless noted, calls follow the shape of the dose curve; as a rule, active = well fitted activation curve with a large enough effect; inconclusive = small, poorly fitted or top-dose-only effect; inactive = flat fitted curve, though single readings scatter.

SMILES | D2 ag-1 | D2 PAM-1 | D2 ag-2 | D2 antag | D2 PAM-2 | D3 ag | D2 ag-3
CN(C)C1=NC[C@H](Cc2ccccc2)N1CCc1cccc(F)c1 | -4 | -21 | 0 | 1 | 4 | / | /
Cc1cc(C)c(NC(=O)CS(=O)CC(=O)NCCN2CCCCCC2)c(C)c1 (stereo not drawn) | -2 | -3 | 0 | -6 | -1 | / | /
ClCc1csc(-c2ccc(Cl)cc2)n1 | -7 | -10 | 0 | 29 | -12 | / | /
CC(C)CC(=O)n1sc(NC(=O)c2ccccc2)nc1=O | -3 | -21 | 0 | -2 | -4 | / | /
Cc1nc(-c2nc(-c3c(C(=O)NNC(=O)Nc4cccc(Cl)c4)noc3C)cs2)cs1 | 4 | 1 | 40* | 49* | -18 | -5% | 9%
CCOC(=O)C1=C(c2ccccc2)NC(SCC(=O)Nc2cccc(C)c2)=C(C#N)C1c1ccco1 (stereo not drawn) | -1 | 2 | 0 | -5 | -19 | / | /
O=c1[nH]cc(NCCc2ccccc2)c(=O)[nH]1 | 0 | -3 | 38* | -19 | -14 | 11% | 13%
CCOc1cc2sc(N3CCC(C(=O)Nc4ccccc4Cl)CC3)nc2cc1Br | / | / | 0 | / | 2 | / | /
O=C(c1cccc(S(=O)(=O)Nc2ccccc2Cl)c1)N1CCN(c2ccccc2O)CC1 | 15 | -1 | 0 | 14 | 7 | 11% | 8%
COc1cccc(CC2(CO)CCCN(Cc3ccccc3Cl)C2)c1 (stereo not drawn) | -2 | 0 | -1 | -15 | -5 | / | /
O=S(=O)(NCCCN1CCN(c2ccccc2F)CC1)c1cccc2cccnc12 | -4 | 1 | / | / | / | 17% | 14%
O=C(c1cccs1)N1CCN(Cc2ccncc2)CC1 | 14 | 3 | 63* | 21 | -20 | 13% | ?
CCOC(=O)c1ccc2c(c1)N(Cc1cccc(C(F)(F)F)c1)C(=O)c1ccccc1S2(=O)=O | / | / | 0 | / | -2 | / | /
O=C(Nc1ccc2ccccc2c1)N1CCCN(CCOc2ccccc2)CC1 | 3 | -6 | 38* | -1 | -22 | 10% | 1%
COc1ccc(C)cc1NC(=O)CCN1CCN(c2ccccc2)CC1 | ? | -13 | 79* | 82* | -25 | ? | ?
Oc1ccc(Cl)cc1CNCc1ccc(Cl)cc1 | 0 | -81 | 1 | -6 | -20 | -3% | -2%
Cc1cc(S(=O)(=O)N2CCN(C(=O)CCC(=O)N3CCOCC3)CC2)ccc1Br | -1 | -4 | 0 | -4 | 2 | / | /
COc1cccc(-c2ccc3ncnc(NCc4cccc(C)c4)c3c2)c1 | / | / | 0 | -5 | -7 | / | /
O=C(CC1SC(N2CCOCC2)=NC1=O)Nc1ccc(F)cc1 (stereo not drawn) | -3 | -44 | / | / | / | / | /
CC(C)C(NS(=O)(=O)c1cccc2cccnc12)C(=O)Nc1ccc(OC(F)(F)F)cc1 (stereo not drawn) | / | / | 0 | / | 2 | / | /
CCC/C(=C1/c2ccccc2C(=O)N1c1ccccc1)c1ccc2c(c1)OCO2 | 3 | -1 | -1 | -11 | -1 | -10% | -3%
O=C(NCCS(=O)(=O)N1CCN(c2ccccc2)CC1)c1ccccc1F | 2 | 3 | 3 | -4 | 15 | -6% | 8%
COc1ccc(C)cc1NC(=O)CCN1CCN(c2ccccc2F)CC1 | 9 | 18 | 74* | 80* | -24 | -4% | ?
O=C(C1CCCCC1)N(Cc1cccnc1)c1nc2c(F)cccc2s1 | / | / | / | / | 9 | / | /
COc1ccc(-c2nc(CN3CCN(C(=O)c4ccco4)CC3)c(C)o2)c(OC)c1C | 46* | ? | 102* | 92* | -24 | ? | ?
SMILES | D2 ag-1 | D2 PAM-1 | D2 ag-2 | D2 antag | D2 PAM-2 | D3 ag | D2 ag-3
O=C(c1ccco1)N1CCN(Cc2csc(-c3ccccc3Cl)n2)CC1 | 0 | -37 | 41* | 14 | -25 | -3% | 7%
S=C(Nc1ccc(Oc2ccccc2)cc1)N1CCN(c2ccccn2)CC1 | 1 | 0 | 13 | -31 | 7 | 18% | 4%
CN(CCOc1ccc(Cl)cc1)CC(O)c1ccccc1 (stereo not drawn) | -2 | -17 | -1 | -17 | 3 | / | /
COc1ccccc1OCCCn1c(=O)oc2ccc(C)cc21 | -2 | 1 | 0 | -7 | 4 | / | /
Nc1c(C(=O)c2ccc(Cl)cc2)sc2nsc(SCCN3CCOCC3)c12 | -1 | -4 | 16 | -8 | 11 | 2% | 2%
COCc1cc(C)nc(SCc2ccc(F)cc2)c1C#N | -4 | -1 | 0 | 42* | 9 | -10% | -2%
COC(=O)c1ccc(OCC(O)CN2CCN(C(=O)c3ccco3)CC2)c(OC)c1 (stereo not drawn) | 13 | 14 | 64* | 26 | -31 | -8% | ?
Cc1ccc(/C=C/C(=O)OCC(=O)NCc2ccccc2)o1 | -4 | 7 | 0 | -6 | -4 | / | /
COc1ccc(C(=O)NCN2CCN(c3ccccc3)CC2)cc1OC | 9 | 7 | 64* | 23 | -20 | 1% | 22%
Cc1ccc(NC(=O)CC2S/C(=N/N=C/C=C/c3ccccc3)NC2=O)cc1Cl (stereo not drawn) | -2 | -1 | 0 | 10 | 7 | / | /
Cc1nn(-c2ccccc2)c2sc(C(=O)Nc3ccc(Cl)cc3Cl)cc12 | / | / | 0 | / | 3 | / | /
Cc1cccc(C)c1NC(=O)C1(C)CCC(=O)N1C1CC1 (stereo not drawn) | -3 | -5 | / | / | / | / | /
COc1cccc(NC(=O)c2cc3c(-c4ccc(Cl)cc4)nn(C)c3s2)c1 | / | / | -1 | / | 10 | / | /
COc1ccc(CN2CCN(C(=O)c3ccco3)CC2)cc1 | 77* | 65* | 87* | 87* | -20 | ? | 10µM*
Cc1cc2cc(CNC(=O)c3ccc(C)c([N+](=O)[O-])c3)ccc2[nH]1 | -5 | -10 | -1 | 21 | -7 | / | /
CCc1noc(C)c1C(=O)N1CCN(S(=O)(=O)c2ccc(Cl)cc2)CC1 | -6 | -2 | 0 | -39 | 2 | / | /
